# According to the antibiotic and cytotoxicity screens of Wong et al. (2023):
# Screen size: about 39,000 compounds; about 1,500 (3.8%) were called active. The list comes from a sample in which actives are over-represented; it also holds similar structures and randomly drawn compounds.
# Test system: HSkMC (human skeletal muscle cells)
# Assay: cytotoxicity call (relative viability < 0.9)
# Settings: 10 µM
row,Structure (SMILES),cytotoxicity call
1,CN1C(=O)c2cc(NC(=O)c3cnccn3)ccc2OC[C@H]2O[C@@H](CC(=O)N[C@@H]3CCN(Cc4ccccc4)C3)CC[C@@H]21,inactive
2,Nc1[nH]ncc1-c1cc(Cl)ccc1Oc1cc(F)c(S(=O)(=O)Nc2cscn2)cc1Cl,inactive
3,O=C(C[C@H]1CC[C@H]2[C@@H](COC[C@H](O)CN2C(=O)c2cnccn2)O1)NCc1ccc(Oc2ccccc2)cc1,inactive
4,COCC(=O)N1C[C@@H](C)[C@H](OC)CN(C)C(=O)c2ccc(NC(=O)Nc3cccc(F)c3)cc2OC[C@H]1C,inactive
5,CCC(=O)Nc1ccc(Cl)cc1,inactive
6,CCCNC(=O)N(C)C[C@@H]1Oc2cc(C#Cc3cccc(F)c3)ccc2S(=O)(=O)N([C@H](C)CO)C[C@@H]1C,inactive
7,C[C@H]1CN([C@@H](C)CO)C(=O)Cc2cc(NC(=O)CCCN(C)C)ccc2O[C@@H]1CN(C)C(=O)Nc1ccc2c(c1)OCO2,inactive
8,CC1=C(CCC(=O)O)c2cc3[nH]c(cc4nc(cc5[nH]c(cc1n2)c(C)c5C(C)O)C(C)=C4C(C)O)c(C)c3CCC(=O)O (centres undefined),inactive
9,CN1C(=O)[C@@H]2[C@H](N=CN2CCCO)N(C)C1=O,inactive
10,C=CCNC(=O)[C@H]1[C@@H]2C(=O)O[C@@H](c3ccccc3)[C@@H](c3ccccc3)N2[C@@H](c2ccc(O)cc2)[C@]12C(=O)Nc1ccc(C#CC3=CCCCC3)cc12,inactive
11,COC(=O)C[C@@H]1CC[C@@H]2[C@H](COC[C@H](O)CN2S(=O)(=O)c2ccc(F)cc2)O1,inactive
12,COc1ccc(S(=O)(=O)N(C)C[C@@H]2Oc3ccc(NC(=O)Nc4cccc5c4CCCC5)cc3CC(=O)N([C@@H](C)CO)C[C@@H]2C)cc1Cl,inactive
13,C[C@H]1CN([C@@H](C)CO)C(=O)c2cc(NC(=O)Cc3ccccc3)ccc2O[C@@H]1CN(C)S(=O)(=O)c1ccccc1,inactive
14,Cc1ccc(S(=O)(=O)Nc2ccc3c(c2)C(=O)N([C@@H](C)CO)C[C@@H](C)[C@H](CN(C)C(=O)Nc2ccc(F)cc2)OCCCC[C@@H](C)O3)cc1,inactive
15,C[C@@H]1CN([C@H](C)CO)C(=O)Cc2cc(NC(=O)Nc3ccc(F)cc3)ccc2O[C@@H]1CN(C)Cc1ccc(C(F)(F)F)cc1,active
16,CO[C@@H]1CN(C)C(=O)c2ccc(NS(C)(=O)=O)cc2OC[C@@H](C)N(S(C)(=O)=O)C[C@H]1C,inactive
17,CO[C@@H]1CN(C)C(=O)c2cc(NC(=O)CC(F)(F)F)ccc2OC[C@H](C)N(S(=O)(=O)c2cn(C)cn2)C[C@H]1C,inactive
18,C[C@@H]1CN([C@@H](C)CO)C(=O)Cc2cc(NC(=O)Cc3ccccc3)ccc2O[C@@H]1CN(C)Cc1ccc(Cl)c(Cl)c1,active
19,C[C@@H]1CN([C@H](C)CO)C(=O)Cc2cc(NC(=O)Nc3ccc4c(c3)OCO4)ccc2O[C@@H]1CN(C)Cc1ccc(C(=O)Nc2ccccc2N)cc1,inactive
20,COC(=O)[C@H](Cc1ccccc1)N1CC2=CCCC=C[C@H]2[C@@H]1[C@@H](O)CCn1cc(CCC(=O)NO)nn1,inactive

row,Structure (SMILES),cytotoxicity call
1,COc1ccc2c3c(n(c2c1)C)[C@@H](CO)N(C[C@]13CN(C1)C(=O)Nc1cccc(c1)F)C(=O)C1CCOCC1,inactive
2,C[C@@H]1CN([C@H](C)CO)C(=O)c2cc(NC(=O)Nc3ccc(F)cc3)ccc2O[C@@H]1CN(C)Cc1ccc(Oc2ccccc2)cc1,active
3,C[C@@H]1CN([C@@H](C)CO)C(=O)c2cc(NC(=O)Nc3ccc4c(c3)OCO4)ccc2O[C@H]1CN(C)C(=O)Nc1ccc(C(F)(F)F)cc1,inactive
4,Cc1noc(C)c1NC(=O)Nc1cccc2c1O[C@H](CN(C)Cc1ccc(Oc3ccccc3)cc1)[C@@H](C)CN([C@@H](C)CO)C2=O,inactive
5,C[C@@H]1CCCCO[C@@H](CN(C)S(=O)(=O)c2ccc(Cl)cc2)[C@@H](C)CN([C@@H](C)CO)C(=O)c2cc(NC(=O)Nc3cccc4ccccc34)ccc2O1,inactive
6,CCN1CCN(Cc2ccc(C(=O)Nc3ccc(C)c(Oc4ccc5c(c4)CC(=O)N5)c3)cc2C(F)(F)F)CC1,active
7,C[C@H](CO)N1C[C@H](C)[C@@H](CN(C)Cc2ccc(Oc3ccccc3)cc2)Oc2c(NC(=O)c3ccc(-c4nccs4)cc3)cccc2C1=O,inactive
8,CC(C)NC(=O)N(C)C[C@@H]1Oc2ccc(NS(=O)(=O)c3ccccc3)cc2CC(=O)N([C@@H](C)CO)C[C@@H]1C,inactive
9,CNCC(=O)O,inactive
10,Cc1ccc(S(=O)(=O)Nc2ccc3c(c2)C(=O)N([C@H](C)CO)C[C@H](C)[C@@H](CN(C)Cc2ccc(Cl)c(Cl)c2)OCCCC[C@H](C)O3)cc1,inactive
11,Cc1noc(C)c1NC(=O)Nc1ccc2c(c1)C(=O)N([C@H](C)CO)C[C@@H](C)[C@@H](CN(C)Cc1ccc(Cl)c(Cl)c1)OCCCC[C@H](C)O2,active
12,Nc1ccc(Nc2ccccc2)cc1,inactive
13,C[C@@H]1CN([C@@H](C)CO)C(=O)c2c(c3ccccc3n2C)-c2ccccc2CO[C@@H]1CN(C)Cc1ccc(-c2ccccc2)cc1,active
14,C[C@H]1CN([C@@H](C)CO)C(=O)c2cccc(NS(=O)(=O)c3cccs3)c2O[C@@H]1CN(C)Cc1ccc(Oc2ccccc2)cc1,inactive
15,C[C@@H]1CN([C@@H](C)CO)C(=O)c2cc(NC(=O)C3CCCCC3)ccc2O[C@@H](C)CCCCO[C@@H]1CN(C)C(=O)Nc1cccc2ccccc12,inactive
16,Cc1noc(C)c1NC(=O)Nc1cccc2c1O[C@@H](CN(C)C(=O)Nc1ccc(C(F)(F)F)cc1)[C@H](C)CN([C@H](C)CO)C2=O,inactive
17,C[C@H]1CN([C@@H](C)CO)S(=O)(=O)c2ccc(Br)cc2O[C@@H]1CN(C)Cc1cccc(F)c1,inactive
18,COc1ccc2c3c([nH]c2c1)[C@@H](CO)N(C[C@]13CCN(CC1)Cc1nccs1)C(=O)C1CCOCC1,inactive
19,C[C@@H]1CN([C@H](C)CO)C(=O)c2cc(NC(=O)Nc3ccc(C(F)(F)F)cc3)ccc2O[C@H]1CN(C)C(=O)NC1CCCCC1,inactive
20,O=C(Cn1ccc([N+](=O)[O-])n1)n1cccn1,inactive
